According to PubChem BioAssay AID504834 (National Center for Advancing Translational Sciences (NCATS), 2011):
The campaign covered roughly 320,000 compounds. About 22,000 (6.9%) were called active. Inconclusive results (about 27%) are left out. The full list was thinned out, with actives kept by preference. Unmarked numbers belong to inactive results. Calls follow the shape of the dose curve; as a rule, active = well fitted inhibition curve with a large enough effect; inconclusive = small, poorly fitted or top-dose-only effect, or another doubt; inactive = no such curve, though single readings can be large or run the other way.

Assay: Primary qHTS for delayed death inhibitors of the malarial parasite plastid, 96 hour incubation
Conditions: P. falciparum luciferase reporter growth; series mostly up to 28.7 µM; activity change, negative = inhibition: at the top concentration
Method in brief: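 Readout is luminescence from an integrated firefly luciferase in P. falciparum. Red cells, 2% hematocrit and 0.05% parasitemia final, were cultured with compound through two parasite generations (96 hours) at 37 C, 5% CO2.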
% is scaled to controls: 0 for no effect and ±100 for the full control effect; potency is read from the fitted curve at half-maximal effect.

| Structure (SMILES) | activity change, negative = inhibition | Potency |
| --- | --- | --- |
| CC1(NC(=O)CCS(=O)(=O)c2ccc(Cl)cc2)CCS(=O)(=O)C1 (centres undefined) | -29.7% | – |
| COc1ccccc1C(=O)NC(=S)NC12CC3CC(CC(C3)C1)C2 | 53.4% | – |
| Cc1cccc(Cn2c(SCCO)nc3c2c(=O)n(C)c(=O)n3C)c1 | -16.9% | – |
| CCOc1ccc(OCC(=O)OC(C)C(=O)NC2CCCCC2C)cc1 (centres undefined) | -9.96% | – |
| CCCOc1ccc(Cc2c(O)nc(N)[nH]c2=O)cc1C | -17.1% | – |
| CCOC(=O)CNC(=O)N1c2ccccc2Sc2ccccc21 | 17.9% | – |
| O=[N+]([O-])c1ccccc1/C=C/CN1CCCC(CO)C1 (centres undefined) | 93.6% | – |
| COc1ccc(OCc2cccc(C(=O)N3CCCC3)c2)cc1 | 34.8% | – |
| COc1ccccc1CNS(=O)(=O)c1cc(C(=O)NCc2ccccn2)c(Cl)cc1Cl | -11.1% | – |
| CC(C)C(C(=O)NCc1ccco1)N(CC1CCCO1)C(=O)CNS(=O)(=O)c1ccc(F)cc1 (centres undefined) | -19.1% | – |
| Cc1cccc(NC(=O)CN2CCN(C(=O)C3CCN(C(=O)/C=C/c4ccccc4)CC3)CC2)c1C | 0.105% | – |
| CCCOc1cccc(C(=O)NCCCNC(=O)c2cccnc2)c1 | 95.6% | – |
| Cc1ccc(Cc2nnc(SCC(=O)Nc3ccc(C)cc3C)[nH]c2=O)cc1 | 31.1% | – |
| Cc1cc(F)ccc1S(=O)(=O)Nc1ccc(C(=O)N(C)Cc2ccco2)cc1 | 30% | – |
| COc1ccc(-c2nn(-c3ccccc3)cc2C(=O)Nc2nccs2)cc1OC | -1.92% | – |
| CCOc1ccc(NC(=S)N2CCCCCC2)cc1 | -20% | – |
| O=C(N=C1SC2CS(=O)(=O)CC2N1c1cc(Cl)ccc1Cl)C1CC1 (centres undefined) | 27.7% | – |
| COc1ccc(NC(=O)C2CCCN(S(=O)(=O)c3cccc4cccnc34)C2)cc1 (centres undefined) | 63.6% | – |
| COc1ccc(NC(=O)CSCc2ccc([N+](=O)[O-])cc2)cc1OC | 0% | – |
| CCCCCCCCCCOC(=O)Cn1c(COc2cccc(OC)c2)[n+](C)c2ccccc21 | – | 3.29 µM (active) |
| Nc1nonc1-n1nnc(C(=O)N/N=C\c2ccncc2)c1CN1CCCCC1 | 79% | – |
| CC(C)(O)C#Cc1ccc(CN2CCC(CO)(CCc3ccccc3)CC2)cc1 | 35.2% | – |

| Structure (SMILES) | activity change, negative = inhibition | Potency |
| --- | --- | --- |
| COc1ccc(S(=O)(=O)N2CCOCC2)cc1NC(=O)Cc1coc2cc(C)ccc12 | -11.9% | – |
| Cn1c(=NC(=O)CSCC(=O)N2CCCCC2)sc2ccccc21 | 34.9% | – |
| O=C1CC[C@H](O)CCN1[C@H](CSc1ccc(Br)cc1)Cc1ccccc1 | 1.74% | – |
| CCN(CC(=O)NCc1cccs1)C(=O)/C=C/c1ccc(C)cc1 | -23.7% | – |
| Nc1cc(N)nc(SCc2ccc(Cl)cc2)n1 | 4.96% | – |
| Cc1ccc(S(=O)(=O)N(C)C)cc1NC(=O)c1ccc(-n2cncn2)c([N+](=O)[O-])c1 | -7.86% | – |
| COC(=O)N/N=C/c1c[n+]([O-])c2ccccc2[n+]1[O-] | 5.91% | – |
| COc1cc(CNCc2ccc3c(c2)OCO3)c([N+](=O)[O-])cc1OC | 3.58% | – |
| COc1cccc(-c2coc3cc4oc(=O)c(CC(=O)O)c(C)c4cc23)c1 | -4.33% | – |
| CC1CCCCC1NC(=O)CSc1nnc(-c2ccncc2)n1CCCN(C)C (centres undefined) | 6.86% | – |
| CCOc1ccc(S(=O)(=O)Nc2ccc(S(=O)(=O)Nc3cc(OC)ccc3OC)cc2)cc1 | -5.22% | – |
| Cc1occc1-c1nnc(SCC(=O)NC2CCCCC2)o1 | 7.18% | – |
| O=C1CCC(=O)N(c2ccccc2)N1 | 11.7% | – |
| Cc1ccc(S(=O)(=O)N2CCOCC2)cc1NC(=O)CSc1nnc(N)s1 | -4.94% | – |
| Cc1cccc(-c2nc(Nc3ccc(O)cc3)c3ccccc3n2)c1 | 0% | – |
| O=C(O)COCC(=O)NCc1csc2ccc(Cl)cc12 | 5.36% | – |
| CCOC(=O)c1cnc(-n2nc(C)cc2C)nc1-n1nc(C)cc1C | 26% | – |
| O=S(=O)(c1ccc(Cl)cc1)c1nc(-c2ccccc2F)oc1NCCN1CCOCC1 | -26.1% | – |
| Cc1cn([C@H]2CC(F)[C@@H](CO)O2)c(=O)[nH]c1=O (some centres undefined) | 0.0378% | – |
| Cc1ccc(C)c(Cn2cnc3c(oc4ccccc43)c2=O)c1 | – | 2.08 µM (active) |
| C=CCC1(CC=C)CCCN1C(=O)CC1C(=O)NCCN1Cc1ccccc1OC (centres undefined) | – | 10.4 µM (active) |
| Nc1ccc(Nc2ccccc2)cc1 | – | 9.28 µM (active) |

| Structure (SMILES) | activity change, negative = inhibition | Potency |
| --- | --- | --- |
| CN1CCN(C(=O)c2ccccc2NC(=O)COc2ccccc2Cl)CC1 | -4.76% | – |
| O=C1c2cccc3cccc(c23)C(=O)N1CCCCCc1n[nH]c(=S)o1 | 21.4% | – |
| Cc1ccc(NC(=O)CN2C(=O)NC(C)(c3ccc(Cl)cc3)C2=O)c(Br)c1 (centres undefined) | 9.53% | – |
| Cc1ccc(S(=O)(=O)N2CCN(C)CC2)cc1 | -1.36% | – |
| COc1ccc(CCNc2nc3ccc(C)cc3n3cnnc23)cc1OC | 20.1% | – |
| CN(CC(=O)NCc1ccncc1)S(=O)(=O)c1ccc(Br)cc1 | -17.6% | – |
| COc1cccc(N(CC(=O)NC2CCCCCC2)S(=O)(=O)c2ccccc2)c1 | – | 13.1 µM (active) |
| COc1ccc(-c2nc(CS(=O)CC(=O)N3CCC4(CC3)OCCO4)c(C)o2)cc1 (centres undefined) | 39% | – |
| COc1cccc(/C=C2\Sc3ccc(C(=O)NCC4CCCO4)cc3N(C)C2=O)c1 (centres undefined) | 11.3% | – |
| Cc1ccc(Cl)c(OCC(=O)N(C)CC(=O)Nc2ccc(N3CCOCC3)cc2)c1 | 0.319% | – |
| O=C(CN1CCCCCC1)Nc1ccc(Cl)cc1F | 39.2% | – |
| CC(=O)N1c2ccc(S(=O)(=O)N3CCC(C(=O)NC4CCCCC4C)CC3)cc2CC1C (centres undefined) | -7.95% | – |
| C=C(C)c1cccc(C(C)(C)NC(=O)NCCN(CC)CC)c1 | – | 4.15 µM (active) |
| COc1ccc(NC(=O)C2CCCN(S(=O)(=O)c3cccc4cccnc34)C2)cc1OC (centres undefined) | – | 10.4 µM (active) |
| CCCCC(=O)Nc1c2c(nn1-c1ccc([N+](=O)[O-])cc1)CS(=O)(=O)C2 | 14.9% | – |
| O=C(Nc1nnc(C2=COCCO2)o1)c1ccc([N+](=O)[O-])s1 | – | 11.7 µM (active) |
| CCNc1nc(Oc2ccc(C(=O)OC)cc2)nc(N2CCOCC2)n1 | -8.27% | – |
| NC(=O)C1CCN(C(=O)CC2C(=O)NCCN2Cc2cccc(Oc3ccccc3)c2)CC1 (centres undefined) | 2.05% | – |
| COc1ccc(N(CC(=O)Nc2cccc3ccccc23)S(C)(=O)=O)c(OC)c1 | -37.1% | – |
| COC(=O)COc1ccc2c(c1C)O/C(=C\c1ccco1)C2=O | 86.9% | – |
| Cc1ccc(C(=O)OCC(=O)N2CC(C)CC(C)C2)cc1S(=O)(=O)N1CCCCC1 (centres undefined) | 8.7% | – |
| Cc1[nH]n(-c2cccc(Cl)c2)c(=O)c1-c1ccc(Cl)cc1 | – | 0.415 µM (active) |

| Structure (SMILES) | activity change, negative = inhibition | Potency |
| --- | --- | --- |
| COc1cccc(CNC(=O)C2CCN(S(=O)(=O)c3cccc4cccnc34)CC2)c1 | 13.2% | – |
| O=C(c1cc(COc2c(F)cccc2F)on1)N1CCSCC1 | 289% | – |
| O=C(NC1Cc2ccccc2C1)c1cc(COc2cccc(C(F)(F)F)c2)on1 | -18.1% | – |
| CC(NC(=O)c1cc(=O)[nH]c2ccccc12)c1ccc(F)cc1F (centres undefined) | -2.79% | – |
| O=C(Nc1nnc(-c2ccco2)o1)c1ccc(S(=O)(=O)N2CCOCC2)cc1 | 1.01% | – |
| Cc1cc(C(F)F)nn1CC(=O)NC1CCCCCC1 | -19.5% | – |
| COC(=O)COc1ccc(S(=O)(=O)N2CCOCC2)cc1 | 9.23% | – |
| CC(C)(CNCC(O)c1ccccc1)N1CCOCC1 (centres undefined) | – | 5.86 µM (active) |
| CCC(C)NC(=O)C1c2ccccc2C(=O)N1Cc1ccccc1 (centres undefined) | 3.04% | – |
| CSc1ccc(S(=O)(=O)N2CCC(C(=O)NCc3ccncc3)CC2)cc1 | – | 7.38 µM (active) |
| COc1cccc(NC(=O)CN(C)C(=O)CSC(=S)N2CCCC2)c1 | -0.38% | – |
| CNS(=O)(=O)c1cnccc1N1CCN(c2cccc(C)c2)CC1 | – | 10.4 µM (active) |
| CCOc1ccccc1C1CC(c2ccccc2)Nc2nc(N)nn21 (centres undefined) | 3.66% | – |
| CCOC(=O)C1=C(O)/C(=C/c2ccc(OCC(=O)Nc3ccc(C)cc3)cc2)N=C1C | -6.91% | – |
| COc1ccc(-c2csc(N3CCN(Cc4ccc5c(c4)OCO5)CC3)n2)cc1 | -2.39% | – |
| Cc1ccc(CNC(=O)CCS(=O)(=O)c2ccc3c(c2)CC(C)N3C(=O)C2CC2)o1 (centres undefined) | – | 11.7 µM (active) |
| O=S(=O)(Cc1nnnn1-c1ccccc1)c1ccccc1 | -15.4% | – |
| CSC1=NC2(C)CCCCC2C12C=CC(=O)C=C2 (centres undefined) | – | 13.1 µM (active) |
| Cc1cc(C)c(S(=O)(=O)N2CCCC2CNC(=O)c2ccc3c(c2)OCO3)c(C)c1 (centres undefined) | – | 11.7 µM (active) |
| O=C(CNC(=O)c1cccnc1)N/N=C/c1cccnc1 | 32.2% | – |
| Cc1c(C(=O)NC(C)C2CC3CCC2C3)cccc1[N+](=O)[O-] (centres undefined) | 0.444% | – |
| c1ccc(-n2cccc2)c(N2CCCCC2)c1 | 7.08% | – |

| Structure (SMILES) | activity change, negative = inhibition | Potency |
| --- | --- | --- |
| COc1ccccc1CNC(=O)Cn1cc2c(n1)CCCC2 | 8.68% | – |
| NC(=O)C1CCN(C(=O)c2ccc(F)c(S(=O)(=O)N3CCOCC3)c2)CC1 | 6.45% | – |
| O=C(NCCCN1CCCC1=O)c1cccc(S(=O)(=O)NCc2ccccc2)c1 | 0.384% | – |
| COc1cccc(CN(C)CC(O)COC(c2ccccc2)c2ccccc2C)c1 (centres undefined) | – | 5.86 µM (active) |
| CCc1c(C)nc(N)n2c(SCC(=O)NC3CCCCC3)nnc12 | 41.3% | – |
| COc1ccccc1CC(=O)Nc1ccc(S(=O)(=O)N2CCCC2)cc1 | -1.9% | – |
| Cc1ccc(C(=O)N/C(=C/c2ccc(-c3cccc([N+](=O)[O-])c3)o2)C(=O)NCCCN(C)C)cc1 | 28.7% | – |
| COc1cc(OC)cc(-c2c(-c3cccs3)c3cc(-c4ccc(OC)cc4F)ccc3n2C)c1 | – | 5.86 µM (active) |
| COC(=O)[C@H](Cc1ccccc1)NC(=O)Nc1ccc(OC)cc1 | 26.2% | – |
| CN1CCc2cc3c(cc2[C@H]1[C@@H]1OC(=O)c2c1ccc1c2OCO1)OCO3 | 14.9% | – |
| O=C(Nc1ccccc1)N(Cc1cccnc1)Cc1ccco1 | -7.92% | – |
| O=C(CCC(=O)N/N=C/c1ccc(Br)o1)N/N=C/c1ccc(Br)o1 | 20.1% | – |
| Cc1ccc(S(=O)(=O)NCC(=O)N2CCOCCOCCOCCOCC2)cc1 | 12.9% | – |
| Cc1cc(NC(=O)C(C)N2C(=O)c3ccccc3S2(=O)=O)no1 (centres undefined) | 50.7% | – |
| O=C(CCc1nnc2ccc(NCc3ccco3)nn12)Nc1cc(F)ccc1F | -2.28% | – |
| O=C(Nc1ccncc1)c1ccc([N+](=O)[O-])cc1Cl | 38.2% | – |
| CCN(CC)S(=O)(=O)c1ccc(N2CCOCC2)c(NC(=O)C(C)Oc2ccc(F)cc2)c1 (centres undefined) | – | 14.7 µM (active) |
| O=C(CSc1nnc(-c2ccccn2)n1-c1ccccc1)Nc1ccc2c(c1)OCO2 | 11.5% | – |
| O=C(NCCNc1ccccc1[N+](=O)[O-])c1ccccc1F | 45.3% | – |
| CCCCN(CC)CCNC(=O)CCNC(=O)Cn1ccc2ccccc2c1=O | 3.37% | – |
| COC(=O)CC1=NN(c2ccccc2)C(=O)C1 | – | 5.22 µM (active) |
